Data on nine molecules can be found in PubChem BioAssay (Tox21).

In experiment [1] the target is Peroxisome proliferator-activated receptor gamma (Homo sapiens) (UniProt P37231). Kind of experiment: qHTS assay to identify small molecule antagonists of the peroxisome proliferator-activated receptor gamma (PPARg) signaling pathway (AID 743191; calls by dose curve; further: series mostly up to about 63 µM; nearly all actives have a fitted effect of over 30% in size). An outline of the steps:
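Beta-lactamase reporter under UAS control in HEK293H PPARg-bla cells; compound treatment 17 h at 37C. Read-out: fluorescence intensity after 1 h room-temperature incubation with LiveBLAzer B/G FRET substrate.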
On the technique in general: Quantitative high-throughput screening tests each substance at several concentrations.

Experiment [2] in a line: qHTS assay to identify small molecule antagonists of the peroxisome proliferator-activated receptor gamma (PPARg) signaling pathway - cell viability counter screen (AID 743194). Further: nearly all actives have a fitted effect of over 55% in size. Further: potency means the concentration at half of the fitted maximal effect. In short, it runs like this:
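Viability was measured as CellTiter-Glo luminescence in GeneBLAzer PPARg UAS-bla HEK293H cells. These cells had been exposed 17 h at 37 C to compounds together with rosiglitazone at 50 nM final, with the beta-lactamase readout taken in the same wells.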

Experiment [3] can be described thus: qHTS assay for small molecule agonists of the antioxidant response element (ARE) signaling pathway (AID 743202; active means well fitted activation curve with a large enough effect in the signal ratio in the repeat runs, not every such curve was filed as active; the % refers to the signal ratio; further: potency means the concentration at half of the fitted maximal effect). An outline of the steps:
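Beta-lactamase reporter activity, read as fluorescence intensity, reflects ARE/Nrf2 pathway induction in HepG2 cells after 16 h compound exposure at 37 C; substrate loading was 2 h at room temperature.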

Experiment [4] can be described thus: qHTS assay for small molecule agonists of the antioxidant response element (ARE) signaling pathway - cell viability counter screen (AID 743203; calls by dose curve; further: nearly all actives have a fitted effect of over 55% in size). An outline of the steps:
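Luminescence read-out (CellTiter-Glo, 30 min at room temperature) measured cell viability in the same wells as the ARE beta-lactamase reporter. HepG2 ARE-bla cells were treated with compounds for 16 hrs at 37C/5% CO2.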

Experiment [5] can be described thus: qHTS assay for small molecule activators of the heat shock response signaling pathway - cell viability counter screen (AID 743209). Further: nearly all actives have a fitted effect of over 50% in size. In short, it runs like this: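 HSE-bla HeLa; 1500 cells/well; overnight 37 C, 5% CO2; compound 5 h 37 C; LiveBLAzer B/G substrate 2.5 h RT; CellTiter-Glo 30 min RT; luminescence.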
A short description of experiment [6]: qHTS assay for small molecule activators of the heat shock response signaling pathway (AID 743210; active means well fitted activation curve with a large enough effect in the signal ratio in the repeat runs, with a control signal flat, not every such curve was filed as active; the % refers to the signal ratio;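 further: HeLa cells with beta-lactamase reporter driven by heat shock elements; series mostly up to about 63 µM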). In short, it runs like this: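 Fluorescence from a cleaved B/G FRET substrate (2.5 h, room temp) reports HSE-driven beta-lactamase in HeLa cells treated 5 h at 37 C with DMSO-dissolved compounds.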
Experiment [7] can be described thus: qHTS assay to identify small molecule agonists of the peroxisome proliferator-activated receptor delta (PPARd) signaling pathway - cell viability counter screen (AID 743211). Further: nearly all actives have a fitted effect of over 55% in size. Further: potency means the concentration at half of the fitted maximal effect. An outline of the steps:
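Read-out: CellTiter-Glo luminescence, 30 min RT, measured in the same wells as the beta-lactamase reporter. Cells: GeneBLAzer PPAR delta UAS-bla HEK293H, 3000 cells/well, compound exposure 17 h at 37C.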

A short description of experiment [8]: qHTS assay to identify small molecule antagonists of the peroxisome proliferator-activated receptor delta (PPARd) signaling pathway - cell viability counter screen (AID 743213). Further: nearly all actives have a fitted effect of over 50% in size. Further: potency means the concentration at half of the fitted maximal effect. An outline of the steps: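 In this counter screen, HEK293H cells carrying a UAS-beta-lactamase reporter are co-treated with test compounds and 300 nM L165041 (final) for 17 h at 37 C; cell viability is quantified by CellTiter-Glo luminescence.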

The nature of experiment [9]: qHTS assay to identify small molecule antagonists of the farnesoid-X-receptor (FXR) signaling pathway - cell viability counter screen (AID 743221; active means well fitted cell-killing curve with a large enough effect in the repeat runs, not every such curve was filed as active; further: nearly all actives have a fitted effect of over 50% in size). In short, it runs like this: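 HEK 293T FXR-bla cells, 5 h pre-incubation; compound + CDCA 50 uM final, 16 h, 37 C; beta-lactamase FRET read first, then CellTiter-Glo luminescence, 30 min RT.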
Experiment [10] deals with Vitamin D3 receptor (Homo sapiens) (UniProt P11473). Kind of experiment: qHTS assay to identify small molecule agonists of the vitamin D receptor (VDR) signaling pathway (AID 743222; calls by dose curve). In short, it runs like this: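 Beta-lactamase reporter readout (LiveBLAzer B/G FRET, 2 h RT) in VDR-bla cells after 16 h compound treatment at 37C, 5% CO2; cells pre-incubated 4 h before pin transfer of DMSO solutions.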
Chain of Vitamin D3 receptor (Homo sapiens) (P11473 whole entry, looked up): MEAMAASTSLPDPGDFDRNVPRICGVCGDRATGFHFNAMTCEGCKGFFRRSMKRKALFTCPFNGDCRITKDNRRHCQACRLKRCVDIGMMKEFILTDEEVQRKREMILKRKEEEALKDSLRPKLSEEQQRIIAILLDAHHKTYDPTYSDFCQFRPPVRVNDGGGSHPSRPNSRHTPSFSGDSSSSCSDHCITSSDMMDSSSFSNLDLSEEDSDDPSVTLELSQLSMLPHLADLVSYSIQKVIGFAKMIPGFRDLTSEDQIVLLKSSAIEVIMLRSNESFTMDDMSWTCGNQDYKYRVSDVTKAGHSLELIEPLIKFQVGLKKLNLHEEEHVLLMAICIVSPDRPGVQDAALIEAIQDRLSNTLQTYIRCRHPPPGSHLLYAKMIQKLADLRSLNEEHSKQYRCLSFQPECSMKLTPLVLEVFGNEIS

Experiment [11] has the same target. Kind of experiment: qHTS assay to identify small molecule antagonists of the vitamin D receptor (VDR) signaling pathway (AID 743223; active means well fitted inhibition curve with a large enough effect in the signal ratio in the repeat runs, not every such curve was filed as active; the % refers to the signal ratio). An outline of the steps:
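Beta-lactamase reporter read-out: FRET substrate fluorescence after 2 h at room temperature, following 16 h exposure of VDR-bla cells to test compound plus 3 nM (final) 1alpha,25-dihydroxyvitamin D3 agonist at 37C.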

The nature of experiment [12]: qHTS assay to identify small molecule that activate the aryl hydrocarbon receptor (AhR) signaling pathway - cell viability counter screen (AID 743086). Further: series mostly up to about 70 µM; nearly all actives have a fitted effect of over 45% in size. In short, it runs like this: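 Cytotoxicity counter screen: CellTiter-Fluor signal (30 min, 37 C) in 4000 HepG2 cells/well carrying the DRE-luciferase reporter, following 24 h compound exposure at 37 C.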
The target in experiment [13] is Peroxisome proliferator-activated receptor gamma (Homo sapiens) (UniProt P37231). Kind of experiment: qHTS assay to identify small molecule agonists of the peroxisome proliferator-activated receptor gamma (PPARg) signaling pathway (AID 743094; active means well fitted activation curve with a large enough effect in the signal ratio in the repeat runs, not every such curve was filed as active; the % refers to the signal ratio). An outline of the steps: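 HEK293H PPARg-bla cells, 5 h settle at 37C/5% CO2; compound (DMSO) 17 h, 37C; B/G FRET substrate 1 h RT; fluorescence intensity read-out. qHTS format.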
Chain of Peroxisome proliferator-activated receptor gamma (Homo sapiens) (P37231 whole entry, looked up): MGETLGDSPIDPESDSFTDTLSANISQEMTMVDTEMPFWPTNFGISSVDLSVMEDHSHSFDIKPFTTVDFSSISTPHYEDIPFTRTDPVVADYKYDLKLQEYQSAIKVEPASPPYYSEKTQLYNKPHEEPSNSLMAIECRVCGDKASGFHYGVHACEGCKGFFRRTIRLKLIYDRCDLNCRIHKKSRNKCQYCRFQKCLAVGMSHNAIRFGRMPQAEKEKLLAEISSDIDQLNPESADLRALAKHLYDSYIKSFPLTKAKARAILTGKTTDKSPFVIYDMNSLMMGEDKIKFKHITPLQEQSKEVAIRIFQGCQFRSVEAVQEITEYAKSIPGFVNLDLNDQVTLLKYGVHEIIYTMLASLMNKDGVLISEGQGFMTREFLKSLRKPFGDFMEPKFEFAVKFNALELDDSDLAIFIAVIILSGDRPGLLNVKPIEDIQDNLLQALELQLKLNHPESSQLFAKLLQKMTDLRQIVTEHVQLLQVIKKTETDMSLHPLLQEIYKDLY

Experiment [14] can be described thus: qHTS assay to identify small molecule agonists of the farnesoid-X-receptor (FXR) signaling pathway - cell viability counter screen (AID 743218). Further: nearly all actives have a fitted effect of over 45% in size. An outline of the steps: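 Luminescence from CellTiter-Glo, read after 30 min at RT, reports viability of GeneBLAzer FXR-UAS-bla HEK 293T cells treated 16 h with compounds in the wells used for the beta-lactamase reporter.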

Experiment [15] deals with Bile acid receptor (Homo sapiens) (UniProt Q96RI1). Kind of experiment: qHTS assay to identify small molecule agonists of the farnesoid-X-receptor (FXR) signaling pathway (AID 743220; active means well fitted activation curve with a large enough effect in the signal ratio in the repeat runs, not every such curve was filed as active; the % refers to the signal ratio). In short, it runs like this:
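FXR-UAS-bla HEK 293T cells carrying a UAS-driven beta-lactamase reporter were plated for 5 h at 37C/5% CO2, then exposed to DMSO-dissolved Tox21 10K compounds for 16 h at 37C. A LiveBLAzer B/G FRET substrate was loaded for 2 h at room temperature before fluorescence reading.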

The target in experiment [16] is Peroxisome proliferator-activated receptor delta (Homo sapiens) (UniProt Q03181). Kind of experiment: qHTS assay to identify small molecule agonists of the peroxisome proliferator-activated receptor delta (PPARd) signaling pathway (AID 743212; calls by dose curve; further: potency means the concentration at half of the fitted maximal effect). An outline of the steps: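 Steps: seed PPARd-bla HEK293H cells; incubate 5 h, 37 C, 5% CO2; add compounds in DMSO; incubate, 37 C; add LiveBLAzer B/G FRET substrate; hold 2 h at room temperature; measure fluorescence.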
Chain of Peroxisome proliferator-activated receptor delta (Homo sapiens) (Q03181 whole entry, looked up): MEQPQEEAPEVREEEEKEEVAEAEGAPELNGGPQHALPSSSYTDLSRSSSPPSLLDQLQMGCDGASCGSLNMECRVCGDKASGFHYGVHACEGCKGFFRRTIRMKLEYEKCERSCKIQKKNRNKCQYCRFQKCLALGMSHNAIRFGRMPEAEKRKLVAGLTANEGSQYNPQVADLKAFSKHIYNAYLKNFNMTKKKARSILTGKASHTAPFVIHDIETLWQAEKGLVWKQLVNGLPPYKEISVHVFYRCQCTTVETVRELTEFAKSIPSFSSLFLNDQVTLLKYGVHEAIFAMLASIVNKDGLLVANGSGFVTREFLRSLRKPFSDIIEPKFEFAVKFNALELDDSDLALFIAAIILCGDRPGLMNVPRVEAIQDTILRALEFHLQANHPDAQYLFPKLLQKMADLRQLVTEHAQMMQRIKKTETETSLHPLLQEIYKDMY

For experiment [17] the target is unchanged. Kind of experiment: qHTS assay to identify small molecule antagonists of the peroxisome proliferator-activated receptor delta (PPARd) signaling pathway (AID 743215; active means well fitted inhibition curve with a large enough effect in the signal ratio in the repeat runs, not every such curve was filed as active; the % refers to the signal ratio;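 further: cells stimulated with agonist L165041 at 300 nM final during compound exposure; series mostly up to about 62 µM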). An outline of the steps:
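HEK293H GeneBLAzer PPARd UAS-bla reporter cells; cpd + L165041 300 nM final, 17 h 37 C; LiveBLAzer B/G FRET substrate 2 h RT; fluorescence intensity read-out. Antagonist mode.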

For experiment [18], the target named is Bile acid receptor (Homo sapiens) (UniProt Q96RI1). Kind of experiment: qHTS assay to identify small molecule antagonists of the farnesoid-X-receptor (FXR) signaling pathway (AID 743217; active means well fitted inhibition curve with a large enough effect in the signal ratio in the repeat runs, not every such curve was filed as active; the % refers to the signal ratio). In short, it runs like this: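 Read-out: beta-lactamase FRET fluorescence (LiveBLAzer B/G substrate, 2 h, room temperature) in GeneBLAzer FXR-UAS-bla HEK 293T cells. Compounds were co-dosed with 50 uM chenodeoxycholic acid (final) and incubated 16 h at 37 °C.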
Chain of Bile acid receptor (Homo sapiens) (Q96RI1 whole entry, looked up): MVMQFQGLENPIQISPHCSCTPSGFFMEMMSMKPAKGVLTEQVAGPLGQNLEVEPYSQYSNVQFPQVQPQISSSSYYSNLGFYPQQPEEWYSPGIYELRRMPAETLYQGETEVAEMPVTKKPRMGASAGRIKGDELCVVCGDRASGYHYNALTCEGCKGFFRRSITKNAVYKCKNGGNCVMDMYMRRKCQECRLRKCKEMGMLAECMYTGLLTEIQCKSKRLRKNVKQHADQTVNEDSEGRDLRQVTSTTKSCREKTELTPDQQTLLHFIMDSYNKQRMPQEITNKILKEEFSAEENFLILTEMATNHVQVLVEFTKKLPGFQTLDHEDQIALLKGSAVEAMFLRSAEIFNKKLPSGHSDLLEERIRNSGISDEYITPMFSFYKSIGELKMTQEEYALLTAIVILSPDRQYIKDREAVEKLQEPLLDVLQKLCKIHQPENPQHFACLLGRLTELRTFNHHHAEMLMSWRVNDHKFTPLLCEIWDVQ

The target in experiment [19] is Aryl hydrocarbon receptor (Homo sapiens) (UniProt P35869). Kind of experiment: qHTS assay to identify small molecule that activate the aryl hydrocarbon receptor (AhR) signaling pathway (AID 743085).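 Further: HG2L7.5c1 human HepG2 liver cells with stably integrated DRE-driven firefly reporter; series mostly up to about 70 µM; nearly all actives have a fitted effect of over 15% in size.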 An outline of the steps: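 Luminescence read-out: ONE-Glo reagent, 30 min at room temperature, in HG2L7.5c1 HepG2 reporter cells treated 24 h at 37C. Viability was measured beforehand by CellTiter-Fluor fluorescence after 30 min at 37C.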
Chain of Aryl hydrocarbon receptor (Homo sapiens) (P35869 whole entry, looked up): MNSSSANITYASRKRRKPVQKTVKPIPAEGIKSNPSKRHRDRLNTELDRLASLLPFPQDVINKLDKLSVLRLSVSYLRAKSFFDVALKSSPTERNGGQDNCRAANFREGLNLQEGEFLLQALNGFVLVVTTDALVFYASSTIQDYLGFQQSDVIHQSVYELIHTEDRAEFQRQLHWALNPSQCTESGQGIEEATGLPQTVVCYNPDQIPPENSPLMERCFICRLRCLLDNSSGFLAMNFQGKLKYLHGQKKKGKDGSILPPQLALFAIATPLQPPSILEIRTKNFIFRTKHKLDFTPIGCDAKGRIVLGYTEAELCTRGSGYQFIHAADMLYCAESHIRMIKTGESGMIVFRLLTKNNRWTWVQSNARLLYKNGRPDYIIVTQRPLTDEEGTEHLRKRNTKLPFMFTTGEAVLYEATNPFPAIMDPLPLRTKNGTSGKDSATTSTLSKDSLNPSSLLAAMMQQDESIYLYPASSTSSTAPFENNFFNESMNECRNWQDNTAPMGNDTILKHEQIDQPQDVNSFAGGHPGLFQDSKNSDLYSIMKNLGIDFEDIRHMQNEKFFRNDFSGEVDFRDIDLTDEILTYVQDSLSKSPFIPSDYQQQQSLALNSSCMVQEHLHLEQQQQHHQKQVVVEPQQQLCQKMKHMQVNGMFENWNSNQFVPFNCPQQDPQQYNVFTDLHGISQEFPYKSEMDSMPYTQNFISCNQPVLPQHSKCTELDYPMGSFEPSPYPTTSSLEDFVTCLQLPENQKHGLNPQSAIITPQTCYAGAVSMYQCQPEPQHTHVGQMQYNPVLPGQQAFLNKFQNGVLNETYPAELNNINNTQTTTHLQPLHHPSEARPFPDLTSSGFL

Results filed as inconclusive are left out. The source made the active and inactive calls. Unless noted, the call rests on the fitted dose curve; in most records, active means well fitted curve in the direction sought with a large enough effect in the repeat runs; inconclusive means weak or mixed curves; inactive means no such curve, though single readings can be large; an effect the other way counts as inactive or inconclusive.

Take `OC1(c2ccccc2)CCNCC1`: the Potency result in experiment [1], in experiment [2], in experiment [3], in experiment [4], in [5] and in experiment [6] was “inactive” throughout. Further, the Potency result in experiment [7], in experiment [8], in [9], in [10] and in [11] was “inactive” each time.

Turning to `Oc1ccc(Cl)c2cccnc12`, the Potency result in [12], in experiment [13], in experiment [4], in experiment [5], in experiment [14] and in experiment [15] was “inactive” throughout. Further, the Potency entry in experiment [9] was “inactive”. The Potency is 23.7 µM (active) in experiment [3] and 0.596 µM (active) in [7].

Take `CCCCCCCCC(CCCCCC)C(=O)O` (stereo unspecified): the Potency entry in [12], in [3], in experiment [8], in experiment [15], in experiment [10] and in experiment [11] was “inactive” in each case. For the same molecule, the Potency in experiment [2] was 38.9 µM (active).

Regarding `COc1ccc(OC(=O)N(CC(=O)O)Cc2ccc(OCCc3nc(-c4ccccc4)oc3C)cc2)cc1`, the Potency entry in experiment [2], in experiment [4], in experiment [5], in [6], in [7] and in experiment [8] was “inactive” in each case. The Potency entry in [17], in experiment [18], in experiment [14] and in experiment [11] was “inactive” each time. Further, the Potency in experiment [16] was 8.41 µM (active).

In the case of `O=[N+]([O-])c1ccc(Nc2ccc(Nc3ccccc3)c(S(=O)(=O)O)c2)c([N+](=O)[O-])c1`, the Potency entry in experiment [19], in experiment [13], in experiment [1], in experiment [2], in [4] and in [6] was “inactive” in each case. The Potency result in [7], in experiment [16], in [14] and in [9] was “inactive” in each case.

Regarding `Brc1cc(Br)c(Oc2cc(Br)c(Br)cc2Br)cc1Br`, the Potency result in [2], in experiment [3], in experiment [4] and in experiment [14] was “inactive” in each case. The Potency in experiment [8] is 23.9 µM (active).

Take `CCCC(C(=O)OCCN(CC)CC)(c1ccccc1)c1ccccc1`: the Potency result in experiment [19], in experiment [13], in experiment [2], in experiment [4], in experiment [5] and in experiment [16] was “inactive” each time. Moreover, the Potency entry in experiment [17], in experiment [14], in experiment [15], in experiment [9] and in [10] was “inactive” throughout. The Potency in experiment [7] was 29.8 µM (active).

As for `CC(=O)N/N=C/c1ccc([N+](=O)[O-])o1`, the Potency result in experiment [2], in experiment [4], in experiment [7], in [16], in experiment [8] and in [17] was “inactive” in each case. Besides, the Potency result in experiment [14] and in experiment [10] was “inactive” throughout.

`CCC1NC(=O)c2cc(S(N)(=O)=O)c(Cl)cc2N1` (stereo unspecified): the Potency entry in experiment [12], in [13], in experiment [1], in experiment [2], in [3] and in experiment [4] was “inactive” each time. For the same molecule, the Potency entry in experiment [6], in experiment [7], in experiment [16], in experiment [8], in experiment [14] and in experiment [10] was “inactive” throughout. In experiment [11], the Potency entry was “inactive”.
